# In ChEMBL document CHEMBL3988442, “University of Dundee, Small-Polar-MMV Screening Library” (2021):
# In all, about 69,000 compounds went through this assay and about 1,000 (1.4%) showed an effect of 50% or more. This is one part of a sample in which strong results are shown more often than they occur.
# Test system: Leishmania donovani
# Assay: Leishmania intramacrophage assay
# Format: functional, organism-based
# Design: scale not given: in the data most compounds retested in dose-response had high values
smiles,measurement,setting,value
c1csc(CCC2CCCCN2Cc2noc(C3CC3)n2)c1 (centres undefined),Percent Effect,"30.3 µM, […]",-14.11%
CCC1CCCCCN1C(=O)c1ccc(N2CCC(O)CC2)cc1 (centres undefined),Percent Effect,"30.3 µM, […]",32.16%
CCCOc1c(Cl)cc(C(=O)N2CCOC23CCN(C)CC3)cc1Cl,Percent Effect,"30.3 µM, […]",88.42%
CCN1CCC2(CC1)OCCN2C(=O)c1cc(Cl)c(OC)c(Cl)c1.Cl,Percent Effect,"30.3 µM, […]",18.32%
CCN1CCC2(CC1)OCCN2C(=O)c1ccc(OC)c(Cl)c1.Cl,Percent Effect,"30.3 µM, […]",22.75%
Cc1nn(C)c(C)c1S(=O)(=O)N(CC(N)=O)CC(C)C,Percent Effect,"30.3 µM, […]",-2.964%
O=C(Nc1cccc(N2CCN(CC3CC3)CC2)c1)C1CCCO1 (centres undefined),Percent Effect,"30.3 µM, […]",25.21%
Cc1cccc(-n2cnnc2CCCN2CCOCC2)c1,Percent Effect,"30.3 µM, […]",22.56%
O=C1CO[C@H]2CN(Cc3ccc(F)c(F)c3)C[C@H]2N1,Percent Effect,"30.3 µM, […]",13.71%
CNc1nc(C(=O)N2C[C@H]3CC[C@@H]2CN(S(C)(=O)=O)C3)cs1,Percent Effect,"30.3 µM, […]",50.94%
COCc1ncc(CN2CC[C@@](C)(O)[C@@H](Cc3ccccc3)C2)cn1,Percent Effect,"30.3 µM, […]",11.16%
OC(CNCCn1cccn1)c1cccc(Br)c1 (centres undefined),Percent Effect,30 µM,1.273%
NCCc1nc(N(Cc2nccs2)C2CC2)c2ccccc2n1,Percent Effect,"30.3 µM, […]",-16.71%
O=C(O)C(F)(F)F.O=C1CC2(CCCCN2CC2CC2)CN1c1ccccc1 (centres undefined),Percent Effect,"30.3 µM, […]",20.41%
COc1ccc(CN2CC[C@H](O)[C@@H]2Cc2cnn(C)c2)cc1.O=C(O)C(F)(F)F,Percent Effect,"30.3 µM, […]",36.9%
CCC(CNC(=O)NCc1cc[nH]n1)N1CCCC1 (centres undefined),Percent Effect,"30.3 µM, […]",10.3%
Cc1cc(C)cc(C(=O)NCCS(=O)(=O)N2CCSCC2)c1,Percent Effect,"30.3 µM, […]",-32.85%
Cc1ccccc1CC(=O)N(C)C1CCCC1,Percent Effect,"30 µM, 30.03 µM",-4.753%
O=C(O)C(F)(F)F.O=C(O)C(F)(F)F.c1ccc(O[C@H]2CO[C@@]3(CCN(Cc4ccc5c(c4)OCO5)C3)C2)nc1,Percent Effect,"30.3 µM, […]",57%
c1ccc(OCCNCc2cccs2)nc1,Percent Effect,"30.3 µM, […]",46.82%
CNC(=O)N1CC[C@H]2N(C)CC[C@@]2(C(=O)Nc2ccccc2)CC1,Percent Effect,"30 µM, 30.03 µM",11.56%
Cc1csc(N2CCN(Cc3cnc(C)s3)CC2C)n1 (centres undefined),Percent Effect,"30 µM, 30.03 µM",50.44%
Cc1cnn(-c2ccc(S(=O)(=O)N(C)CC(C)(CO)CO)cc2F)c1,Percent Effect,"30.3 µM, […]",-120.1%
CCc1nnc2n1CCN(C(=O)c1ccc(-c3ccco3)[nH]c1=O)C2,Percent Effect,30 µM,4.718%
O=C(O)C(F)(F)F.O=S(=O)(NC1CCC12CCN(CC1CCOCC1)CC2)c1ccccc1 (centres undefined),Percent Effect,"30.3 µM, […]",17.74%
O=C(CNC(=O)C1CCCC1)NCc1cnn(-c2ccc(F)cc2F)c1,Percent Effect,"30.3 µM, […]",-11%
CCS(=O)(=O)N1CCCC2(CCCN2Cc2cccc(F)c2)C1.O=C(O)C(F)(F)F (centres undefined),Percent Effect,"30.3 µM, […]",12.48%
Cc1cnc(C(=O)N2CCCC3(CCN(c4cnn(C)c4)C3=O)C2)cn1 (centres undefined),Percent Effect,"30.3 µM, […]",-31.28%
CCOC(=O)C1(Cc2ccccc2-c2ccccc2OC)CCNCC1.Cl,Percent Effect,"30.3 µM, […]",51.68%
CSc1cccc(NC(=O)CCC(=O)Nc2nccs2)c1,Percent Effect,"30.3 µM, […]",36.02%
Cc1nc(N(C)C)nc(-c2cccc(-c3ccn(CCCF)n3)c2)c1C,Percent Effect,"30.3 µM, […]",-3.93%
CCS(=O)(=O)N1C[C@@H](c2ccccc2)[C@@]2(CCNC2=O)C1,Percent Effect,"30.3 µM, […]",42.69%
Cc1oncc1C(=O)N1CCC2(CCN(Cc3ccccn3)C2=O)C1 (centres undefined),Percent Effect,"30 µM, 30.03 µM",-19.39%
COCCNC(=O)c1c(-n2cnnn2)sc2c1CCCC2,Percent Effect,"30.3 µM, […]",53.45%
CCc1cc(NCCCc2nc(C)no2)nc(-c2ccncc2)n1,Percent Effect,"30.3 µM, […]",-6.6%
COCC1c2c(cnn2C)CCN1C(=O)c1cc(C)on1.O=C(O)C(F)(F)F (centres undefined),Percent Effect,"30.3 µM, […]",13.09%
Cc1nccn1CCN(C)c1nc(-c2ccc(Cl)cc2)nc2c1CNC2,Percent Effect,"30.3 µM, […]",51.4%
Cc1ccc(CN2CCc3nc(C(C)C)nc(O)c3CC2)s1,Percent Effect,"30.3 µM, […]",14.32%
CCc1cc(N2CCC(NCCc3ccccc3F)CC2)nc(C)n1,Percent Effect,"30.3 µM, […]",63.92%
CC(=O)Nc1nc(CNc2ccccc2CCC(F)(F)F)cs1,Percent Effect,"30.3 µM, […]",-4.538%
CCN(CC)C(=O)c1ccn(COc2ccccc2)n1,Percent Effect,"30 µM, 30.03 µM",25.56%
COCCN(Cc1ccccc1Cl)c1nc(CCN)nc2ccccc12,Percent Effect,"30.3 µM, […]",98.78%
Cc1ccc(Br)cc1NC(=O)NC1CCC2(C1)OCCO2 (centres undefined),Percent Effect,"30.3 µM, […]",23.67%
CN(C)c1ncc(-c2cc(C(=O)N3CCCC3)n(CC3CC3)c2)cn1,Percent Effect,"30.3 µM, […]",-11.64%
C1Cc2nc(CCNc3nc(C4CC4)nc4c3CCNCC4)sc2C1,Percent Effect,"30.3 µM, […]",95.48%
CCCOc1cc(C)ccc1NC(=O)NCCNC(=O)C(C)C,Percent Effect,"30.3 µM, […]",-16.43%
O=S(=O)(c1ccccc1)N1CCC2(CCCN2Cc2cccc(F)c2)C1 (centres undefined),Percent Effect,"30.3 µM, […]",61.17%
Cc1nc(C2CCCNC2)cc(N(C)CCc2ccccc2)n1 (centres undefined),Percent Effect,"30.3 µM, […]",66.58%
NCCc1nc(N(Cc2cncs2)C2CC2)c2ccccc2n1,Percent Effect,"30.3 µM, […]",-1.942%
COc1ccc(C2CCCN2C(=O)c2ccc(=O)n(C)c2)cc1OC (centres undefined),Percent Effect,"30.3 µM, […]",-9.758%
CC(Nc1ncnc2c1CCNC2)c1ccc(C(C)(C)C)cc1 (centres undefined),Percent Effect,"30.3 µM, […]",88.55%
CNC(=O)N1CC[C@@H]2CN(Cc3cccc(Cl)c3)S(=O)(=O)[C@@H]2CC1,Percent Effect,"30.3 µM, […]",7.409%
O=C(NCCNc1ncccn1)N1CCCC1c1ccc(F)cc1 (centres undefined),Percent Effect,"30.3 µM, […]",15.04%
Cc1nn(-c2ccccn2)c(C)c1[C@@H]1C=C[C@@H](NC(=O)NC(C)C)C1,Percent Effect,"30.3 µM, […]",10.96%
OC(CNc1ncnc2c1CCNCC2)C(F)(F)F (centres undefined),Percent Effect,"30.3 µM, […]",26.97%
O=C(CCN1CCCC(CO)(CC2CC2)C1)NCc1cccc(Cl)c1 (centres undefined),Percent Effect,"30.3 µM, […]",10.86%
CC[C@@H]1N(Cc2ccoc2)CCC[C@]12CCC(=O)N2CCOC.O=C(O)C(F)(F)F,Percent Effect,"30.3 µM, […]",-8.415%
CNS(=O)(=O)c1cccc(CNc2ccc(C(F)(F)F)nn2)c1,Percent Effect,"30 µM, 30.03 µM",12.97%
CCc1c(C)sc2c1c(N)nc(=O)n2CCN(C)C,Percent Effect,"30.3 µM, […]",-18.16%
CO[C@H]1CN(C(=O)c2cccnc2)[C@@H]2CCCO[C@H]12.O=C(O)C(F)(F)F,Percent Effect,"30.3 µM, […]",4.595%
Cn1cncc1CN1CCCC1c1cncc(Oc2ccc(Cl)cc2)n1 (centres undefined),Percent Effect,"30.3 µM, […]",60.52%
CC(C)N(C)C(=O)C1CSCN1S(=O)(=O)c1cc(Cl)ccc1Cl (centres undefined),Percent Effect,"30.3 µM, […]",6.679%
O=C(O)C(F)(F)F.O=C(O)C(F)(F)F.O=C(O)CN1CCCC2(CCN2Cc2cccc(F)c2)C1 (centres undefined),Percent Effect,"30.3 µM, […]",-0.8696%
CCOC(=O)CNC(=O)c1cc2n(n1)CCCO2,Percent Effect,"30.3 µM, […]",10.49%
O=C(O)C(F)(F)F.O=C(c1ncccn1)N1CCC[C@]2(C[C@@H](Oc3ncccc3F)CO2)C1,Percent Effect,"30.3 µM, […]",-9.266%
Cc1ccccc1-n1cc(CNc2ncnc3c2CCNCC3)cn1,Percent Effect,"30.3 µM, […]",29.71%
CC(=O)N1CCCN(C2CCCCc3ccccc32)CC1 (centres undefined),Percent Effect,"30.3 µM, […]",18.35%
Cc1ccc2c(n1)N(CCN(C)C)CCN(C(=O)c1cscn1)C2.O=C(O)C(F)(F)F.O=C(O)C(F)(F)F,Percent Effect,"30.3 µM, […]",4.389%
O=C(Nc1cc(C(F)(F)F)c[nH]c1=O)C1CCNCC1,Percent Effect,"30.3 µM, […]",29.22%
O=C(C1CCCO1)N1CCC2(CC1)COCCN(Cc1cccnc1)C2.O=C(O)C(F)(F)F.O=C(O)C(F)(F)F (centres undefined),Percent Effect,"30.3 µM, […]",54.72%
NC(=O)C1CCN(C(=O)Cc2ccc(Cl)c(Cl)c2)CC1,Percent Effect,"30.3 µM, […]",12.37%
COc1cccc(CN2CCCC3(CCN(C(=O)N4CCCC4)C3)C2)c1.O=C(O)C(F)(F)F (centres undefined),Percent Effect,"30.3 µM, […]",1.476%
CC1CCc2n[nH]c(C(=O)NCCCc3ccccn3)c2C1 (centres undefined),Percent Effect,"30.3 µM, […]",-2.29%
Cc1ccccc1CC1(CO)CCCN(c2ncncc2C(C)C)C1 (centres undefined),Percent Effect,"30.3 µM, […]",60.98%
COc1cccc(CNC(=O)c2cc(C)nc(N3CCCC3)n2)c1,Percent Effect,"30.3 µM, […]",4.164%
CCC(C)NC(=O)NCc1cc2n(n1)CCCN(C1CCCCC1)C2 (centres undefined),Percent Effect,"30.3 µM, […]",50.3%
OCc1cn(Cc2cccc(F)c2)nn1,Percent Effect,"30.3 µM, […]",6.732%
CCOc1ccccc1NC(=O)CN(C)Cc1ccccc1Cl,Percent Effect,"30.3 µM, […]",52.93%
O=C(N1CCOCC1)N1CCc2ncnc(NC3CCC3)c2CC1.O=C(O)C(F)(F)F,Percent Effect,"30.3 µM, […]",14.85%
CC(C)Cc1cc(CC2(NCc3ccco3)COC2)no1,Percent Effect,"30.3 µM, […]",63.35%
CC(C)(C)NC(=O)C1CSCN1S(=O)(=O)c1ccccc1F (centres undefined),Percent Effect,"30.3 µM, […]",-3.758%
CN(Cc1ccsc1)C(=O)c1nc(N2CCCC2)ncc1Cl,Percent Effect,"30.3 µM, […]",20.2%
Cc1nn(C)c(C)c1-c1c(-c2ccccc2)ncn1[C@H](CO)C(=O)O,Percent Effect,"30.3 µM, […]",46.15%
O=C1COc2c(cccc2C(=O)N2CCCC(n3cccn3)C2)N1 (centres undefined),Percent Effect,"30.3 µM, […]",-19.69%
O=C(NC1CC1)c1ccn(COc2c(Cl)cccc2Cl)n1,Percent Effect,"30.3 µM, […]",26.41%
CC(C)C1CN(C(=O)c2ccccc2)CCS1 (centres undefined),Percent Effect,"30.3 µM, […]",-6.451%
Cc1ccc([C@]2(O)CC[C@H]3CN(Cc4cccc(Cl)c4Cl)C[C@H]32)nc1.O=C(O)CC(O)(CC(=O)O)C(=O)O,Percent Effect,"30 µM, 30.03 µM",12.17%
Cc1ccc([C@]2(O)CC[C@H]3CN(Cc4cc(C)c(O)c(C)c4)C[C@H]32)nc1.O=C(O)CC(O)(CC(=O)O)C(=O)O,Percent Effect,"30 µM, 30.03 µM",50.06%
Cc1cc(-c2cnc(N3CCSCC3)nc2C(C)C)on1,Percent Effect,"30.3 µM, […]",-38.52%
Cn1cnc2c1CCN(CC(=O)N(Cc1ccsc1)C1CC1)C2,Percent Effect,"30.3 µM, […]",1.808%
CC1(C)CC(=O)c2cnc3nc(N4CCCCC4)nc(O)c3c2C1,Percent Effect,"30.3 µM, […]",10.62%
Cc1cccc(CS(=O)(=O)Cc2ccn(C)c(=O)c2)c1,Percent Effect,"30.3 µM, […]",18.93%
O=C(c1cc2c([nH]c1=O)CCC2)N1CCCCCC1c1ccncc1 (centres undefined),Percent Effect,"30.3 µM, […]",26.35%
CCN(CC)c1nc(Nc2cccc(C(C)O)c2)nc2ccccc12 (centres undefined),Percent Effect,"30.3 µM, […]",66.27%
CC(O)c1cccc(Nc2nc(NCCO)c3ccccc3n2)c1 (centres undefined),Percent Effect,"30.3 µM, […]",37.25%
CCN(CC)c1nc(Nc2cccc(C(=O)O)c2)nc2ccccc12,Percent Effect,"30.3 µM, […]",3.255%
CCn1ncc(S(=O)(=O)N[C@@H]2CCC[C@@H](n3ccnc3)[C@@H]2O)c1C,Percent Effect,"30.3 µM, […]",16.74%
NCCC(=O)N1CCC2(CC1)CN(C(=O)c1ccc(Cl)cc1)CCO2,Percent Effect,"30.3 µM, […]",0.3697%
Cc1ccc(C(=O)N2CCOC3(CCCC3)C2)c(=O)[nH]1,Percent Effect,"30.3 µM, […]",4.345%
Cc1ccc(C(=O)N2CCC3(CCCCC3)C2)c(=O)[nH]1,Percent Effect,"30.3 µM, […]",56.07%
Cc1ccc(C(=O)N2CCC(Oc3ccccc3)CC2)c(=O)[nH]1,Percent Effect,30 µM,12.56%
Cc1ccc(C(=O)N2CCC(Oc3ccc(C)c(C)c3)CC2)c(=O)[nH]1,Percent Effect,30 µM,57.43%
COc1ccc(OC2CCN(C(=O)c3ccc(C)[nH]c3=O)CC2)cc1,Percent Effect,30 µM,26.55%
Cc1ccc(C(=O)N2CCC3(CCCC3)CC2)c(=O)[nH]1,Percent Effect,"30.3 µM, […]",27.16%
